Peg3 promoter: inhibitors of Peg3 promoter; 360,000 compounds, 1.7% hits; inhibition, % at 20 µM; HeLa PEG-Prom luciferase reporter, luminescence, overnight;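 active = inhibition of at least 50% at 20 µM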
TWEAK Fn14 block: TWEAK-Fn14 signaling inhibition | inhibition, % at 10 µM | TWEAK-stimulated Fn14 reporter cells, luciferase luminescence, 8 h | AID 1159606 | 360,000 compounds, 2% hits; in the data active = inhibition above about 50%
CF NFkB block: blocks PAF-induced NF-kB reporter in cystic fibrosis cells; KKLEB NF-kB-GFP reporter, GFP fluorescence overnight; inhibition, % at 5 µM; 360,000 compounds, 0.86% hits; AID 588850;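 active = at least 50% inhibition at 5 µM, scaled per plate between neutral and stimulator controls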;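 note: PAF is a Pseudomonas aeruginosa culture filtrate used as stimulus; plate controls were PAF-stimulated DMSO wells for no effect and unstimulated DMSO wells for full effect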
HIF-2a block: inhibitors of HIF-2a; 786-0 RCC cells HIF-2a reporter, luciferase luminescence, overnight; inhibition, % at 18.8 µM; 360,000 compounds, 0.72% hits;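 active = inhibition of the luminescence signal of 40% or more relative to plate controls, in a single-dose primary screen at 18.75 µM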
KKLEB cytotox: CF airway cell cytotoxicity counter-screen | 360,000 compounds, 0.36% hits | KKLEB CF airway cells viability, ATPlite luminescence, overnight; stronger effect = lower value; cells stimulated with P. aeruginosa culture filtrate | activity change (cytotoxicity), % at 5 µM;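 active = corrected activity change at or below -50% at 5 µM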
TROY NFkB inh: TROY signaling inhibition; inhibition, % at 10 µM; Q293 LMP1-TROYcd NF-kB luciferase reporter, 4 h; 360,000 compounds, 0.98% hits;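 active = compounds whose plate-normalised and pattern-corrected inhibition of the luciferase reporter signal at the single screening dose is 50% or more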
* = called active by the depositor; . = no result given. An excerpt weighted towards active compounds, which were near 4% of everything screened.

SMILES	Peg3 promoter	TWEAK Fn14 block	CF NFkB block	HIF-2a block	KKLEB cytotox	TROY NFkB inh
CN(CC(=O)N1CCN(c2ccccn2)CC1)S(=O)(=O)c1ccc(Br)cc1	7	92*	7	12	-4	.
C[C@H](NC(=O)c1nc[nH]c1C(=O)N1CCN(C(=O)OC(C)(C)C)CC1)C(=O)OC(C)(C)C	-24	-9	-9	-5	6	-10
c1ccc(CNc2nc(Oc3ccncc3)c3sccc3n2)cc1	-13	99*	-16	9	-9	-10
Cc1nnc(SCC(=O)Nc2cc(S(C)(=O)=O)ccc2Cl)n1Cc1ccccc1	6	24	-19	15	2	-5
Nc1ncc([N+](=O)[O-])cc1S(=O)(=O)c1ccccc1	7	10	4	12	4	0
CCOC(=O)c1sc(=NC(=O)c2ccc(Cl)s2)n(C)c1C	-227	40	-4	-237	-11	54*
CC1CCCCC12NC(=O)N(CC(=O)OCc1cccc(F)c1)C2=O (configuration not stated)	6	-17	6	10	-1	-11
O=C(CCCc1nc2ccccc2s1)Nc1nccs1	5	1	21	-24	-12	-28
O=C1C(=O)c2cccnc2-c2ncccc21	102*	103*	90*	90*	-83*	66*
O=[N+]([O-])c1ccc(-c2nc(Nc3ccc(O)cc3)c3ccccc3n2)cc1	64*	41	-44	-45	1	36
CCC(=O)C1CCCN(C(=O)c2ccc3nc(-c4cccc(OC)c4)oc3c2)C1 (configuration not stated)	-132	39	26	-85	-19	53*
CC(C)(C)OC(=O)N1CCN(C(=O)c2[nH]cnc2C(=O)Nc2cccc(Cl)c2)CC1	6	7	-4	5	-1	3
CC[C@]12c3[nH]c4cc(CCC(=O)N(C)C)ccc4c3CCN1C(=O)[C@@H](CC(=O)NCc1cccc(C(F)(F)F)c1)C[C@@H]2C(=O)N1CCN(C(=O)c2ccco2)CC1	-24	9	-15	2	2	-12
CC1(C(=O)Nc2ccc(Cl)c(Cl)c2)CCN1CCc1ccccc1 (configuration not stated)	3	2	2	12	9	11
CCCc1cc(NCCCN2CCOCC2)n2c(nc3ccccc32)c1C#N	32	82*	-31	16	3	.
COC(=O)[C@H](C)N(Cc1ccc(Cl)c(Cl)c1)S(=O)(=O)CCN1CCN(c2ccccc2)CC1	21	43	10	-46	-8	22
Cc1cc(C)c(S(=O)(=O)c2cccc(C)c2C)c(=O)[nH]1	-1	1	-3	14	7	13
COc1ccc(C(=O)c2sc(NC(C)C)nc2N)cc1OC	34	16	58*	-14	-4	10
O=C(C(=O)c1cc(Br)ccc1O)c1cc(Br)ccc1O	21	34	60*	-35	-28	66*
Cc1ccc(F)cc1N=Cc1c(O)c2ccccc2oc1=O	-13	19	22	-73	-8	39
CCC1CCC2(CC1)NC(CO)(CO)CO2 (configuration not stated)	-1	-3	8	7	-7	9
Cc1c(N=C2NC(=O)/C(=C/c3ccc(O)cc3)S2)c(=O)n(-c2ccccc2)n1C	0	2	-19	5	15	-32
CCn1cc(C(=O)Nc2ncccc2O)c(=O)c2cc(F)c(N3CCN(C(=O)c4ccco4)CC3)cc21	53*	17	8	7	-3	-1
COc1ccc(C(=O)N2CCCCC2c2cc(C(=O)NCc3cccnc3)no2)cc1 (configuration not stated)	2	-20	-49	18	16	7
N#C/C(=C/c1cn(-c2ccccc2)nc1-c1cccc(S(=O)(=O)N2CCOCC2)c1)C(=O)NCc1ccco1	9	-44	51*	9	-57*	-11
SMILES	Peg3 promoter	TWEAK Fn14 block	CF NFkB block	HIF-2a block	KKLEB cytotox	TROY NFkB inh
CSCCC(NS(=O)(=O)/C=C/c1ccccc1)C(=O)O (configuration not stated)	3	4	0	7	-2	-9
COc1ccc(C(=O)N2[C@@H](C(C)C)COc3cc(Br)ccc3S2(=O)=O)cc1	55*	39	39	-18	14	31
CN(C)CCCNC(=O)C[C@H]1C[C@H](C(=O)N2CCCCC2)[C@@]2(C)c3[nH]c4cc(-c5ccco5)ccc4c3CCN2C1=O	65*	-18	-11	-6	17	-19
COc1ccc(/C=C2/Sc3ccc(C(=O)NCCCN4CCOCC4)cc3NC2=O)cc1OC	88*	-23	-5	23	-6	-5
Cc1c(NC(=O)C(C)OC(=O)c2ccc([N+](=O)[O-])s2)c(=O)n(-c2ccccc2)n1C (configuration not stated)	-3	25	-11	4	-2	-2
CCCCCCn1cc(CN2CC(N3CCSCC3)CS2(=O)=O)nn1 (configuration not stated)	.	-4	.	-3	.	-7
O=C(Nc1nc(-c2ccc(S(=O)(=O)N3CCCC3)cc2)cs1)c1cccs1	19	55*	1	-10	-2	53*
Cc1c(-c2ccccc2)n(O)c(-c2ccc(N(C)C)cc2)[n+]1[O-]	-85	4	-10	-91	6	-10
COc1cc(OC)c2c(-c3ccccc3)cc(=O)oc2c1C(CCN1CCCC1)c1ccc2c(c1)OCO2 (configuration not stated)	91*	-24	11	2	2	-5
Cc1cccc(C)c1OCC(O)CN1CCC(CN2C(=O)c3cccc4cccc(c34)C2=O)CC1 (configuration not stated)	55*	62*	-11	29	-13	22
N#Cc1cc(-c2ccccc2)[nH]c1-c1nccc2ccccc12	-16	56*	0	-26	-10	25
CCc1ccc(-c2nc(CN3CCC(C(=O)N4CCN(c5ccccc5)CC4)CC3)c(C)o2)cc1	88*	94*	18	-9	-21	27
OC(CNCC1CCCO1)Cn1c2ccc(Cl)cc2c2cc(Cl)ccc21 (configuration not stated)	106*	3	25	18	-30	-20
COC(=O)N1C(=O)[C@](CC(C)C)(c2ccccc2)N1C(=O)OC	37	35	30	25	-5	2
CCc1c(C)nc(N2CCN(c3ccccc3F)CC2)[nH]c1=O	-4	-3	1	-3	3	-5
C=CC(=O)N1C/C(=C/c2ccccc2)C(=O)/C(=C\c2ccccc2)C1	106*	105*	81*	91*	-42	73*
CCCCn1c(SCC(=O)Nc2cccc(OC)c2)nc2ccc(N3CCOCC3)cc2c1=O	0	32	-23	-46	15	62*
COc1ccc(S(=O)(=O)Nc2cc3c4c(c2)CC(=O)N4CCC3)cc1OC	6	2	20	2	-19	-6
c1cn2c(-c3ccoc3)cncc2n1	4	17	-19	1	5	1
Cc1ccc(NC(=O)CN2C(=O)NC3(CCCc4ccccc43)C2=O)c([N+](=O)[O-])c1 (configuration not stated)	14	-4	-6	4	-12	-7
COC(=O)N=Nc1c(O)[nH]c2ccc(Br)cc12	-2	-24	-53	-19	20	2

Screening data deposited in PubChem BioAssay by Sanford-Burnham Center for Chemical Genomics.
